Eight compounds from PubChem BioAssay (NCI) can be followed below.

This is part of a sample that, as a whole, favours compounds with a hit. Of some 83,000 tested, about 20% had one in any assay.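 Each cell line was grown in a 96-well plate and treated with one concentration of compound for 48 hours. Values below 10 were considered active.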 Values without a mark were called inactive. Activity calls are given as the source filed them.

Test systems include SK-MEL-2 melanoma; EKVX NSCLC; SN12C renal; UO-31 renal; TK-10 renal; ACHN renal; CAKI-1 renal; A498 renal; CCRF-CEM leukemia; MOLT-4 leukemia; RPMI-8226 leukemia; OVCAR-8 ovarian; OVCAR-5 ovarian; OVCAR-4 ovarian; SK-OV-3 ovarian; IGROV1 ovarian; OVCAR-3 ovarian; HS 578T breast; NCI/ADR-RES ovarian.
What all share (assay): NCI-60 one-dose screen, 48 h (100 = growth as untreated, 0 = no growth, -100 = all killed)
Holding throughout (details): 10 µM unless noted

Consider `CC(=O)OC[C@H]1OC(Sc2sc(C(=O)c3ccc(Br)cc3)c(N)c2-c2nc3ccccc3s2)[C@H](OC(C)=O)[C@@H](OC(C)=O)[C@H]1OC(C)=O` (some centres not stated), for which the growth in the assay on SK-MEL-2 melanoma was 112%; in the assay with EKVX NSCLC, 80.5%; with SN12C renal, 95.1%; with UO-31 renal, 61.4%; in the assay on TK-10 renal, 128%; in the assay on ACHN renal it was 90.5%. Further, the growth was 67.6% with CAKI-1 renal; 36.1% with A498 renal; 85.5% with CCRF-CEM leukemia; 79.3% with MOLT-4 leukemia; 65.5% with RPMI-8226 leukemia; 80.3% with OVCAR-8 ovarian. Moreover, the growth with OVCAR-5 ovarian was 105%; with OVCAR-4 ovarian, 46.9%; with SK-OV-3 ovarian, 57.3%; with IGROV1 ovarian, 68.8%; in the assay with OVCAR-3 ovarian, 67.1%; in the assay on HS 578T breast, 95.4%. Moreover, the growth in the assay with NCI/ADR-RES ovarian was 88.4%.

Turning to `CC(=O)OC[C@H]1OC(Sc2sc(C(=O)c3ccc(C)cc3)c(N)c2-c2nc3ccccc3s2)[C@H](OC(C)=O)[C@@H](OC(C)=O)[C@@H]1OC(C)=O` (some centres not stated), the growth was 93.6% in the assay on SK-MEL-2 melanoma; 75% in the assay with EKVX NSCLC; 41.9% in the assay on SN12C renal; 25.7% in the assay on UO-31 renal; 99.3% with TK-10 renal; 23.1% in the assay on ACHN renal. Further, the growth in the assay on CAKI-1 renal was 53.7%; in the assay on A498 renal, 98.9%; in the assay with CCRF-CEM leukemia, 60.5%; in the assay with MOLT-4 leukemia it was 80%; in the assay with RPMI-8226 leukemia, 46.5%; with OVCAR-8 ovarian it was 58.7%. Moreover, the growth in the assay with OVCAR-5 ovarian is 58.6%; in the assay on OVCAR-4 ovarian, -13.9% (active); in the assay on SK-OV-3 ovarian, 89.9%; in the assay with IGROV1 ovarian, 48.2%; in the assay on OVCAR-3 ovarian, 59.4%; with HS 578T breast, 52.5%. Besides, in the assay with NCI/ADR-RES ovarian, the growth is 62.9%.

For the compound `COc1cc(-c2nc3sccn3c2-c2ccnc(NCCCNS(=O)(=O)c3ccc(F)cc3)n2)ccc1F`, the growth is 69.6% in the assay with SK-MEL-2 melanoma; 83.6% in the assay with EKVX NSCLC; 62.1% with SN12C renal; 48.6% with UO-31 renal; 118% with TK-10 renal; 60.7% in the assay on ACHN renal. In addition, the growth in the assay with CAKI-1 renal was 61.1%; in the assay with A498 renal, 96.7%; with CCRF-CEM leukemia, 24.7%; in the assay with MOLT-4 leukemia, 47.7%; in the assay on RPMI-8226 leukemia, 9.51% (active); with OVCAR-8 ovarian, 26.7%. Besides, the growth with OVCAR-5 ovarian is 112%; in the assay on OVCAR-4 ovarian it was 51.9%; in the assay with SK-OV-3 ovarian it was 90.4%; in the assay on IGROV1 ovarian, 69.6%; in the assay on OVCAR-3 ovarian, 65.9%; in the assay on HS 578T breast, 92.6%. Also, the growth in the assay on NCI/ADR-RES ovarian was 34.2%.

For the compound `CC(=O)c1ccc(Nc2nc(C(C)=O)c(C)s2)cc1`, the growth in the assay on SK-MEL-2 melanoma is 105%; in the assay on EKVX NSCLC it was 93.2%; in the assay on SN12C renal it was 103%; in the assay with UO-31 renal, 92.1%; in the assay on TK-10 renal, 112%; with ACHN renal it was 100%. In addition, the growth in the assay with CAKI-1 renal is 88.2%; in the assay with A498 renal it was -17.9% (active); in the assay with CCRF-CEM leukemia it was 90.9%; with MOLT-4 leukemia, 100%; with RPMI-8226 leukemia, 95.1%; with OVCAR-8 ovarian, 102%. The growth with OVCAR-5 ovarian was 108%; in the assay on OVCAR-4 ovarian, 94.4%; in the assay with SK-OV-3 ovarian, 101%; with IGROV1 ovarian it was 98.2%; in the assay with OVCAR-3 ovarian, 99.9%; with HS 578T breast, 99.5%. The growth with NCI/ADR-RES ovarian is 105%.

`CCOC(=O)/C(C#N)=C\Nc1ccc2ncnc(Nc3ccc(Cl)cc3Cl)c2c1`: the growth in the assay with SK-MEL-2 melanoma was 110%; with EKVX NSCLC, 41.7%; with SN12C renal it was 89.5%; in the assay with UO-31 renal, 42%; in the assay on TK-10 renal, 44.2%; in the assay with ACHN renal, 62.9%. The growth in the assay with CAKI-1 renal was 39%; with A498 renal, 48.7%; with CCRF-CEM leukemia, 70.9%; with MOLT-4 leukemia it was 58.8%; in the assay on RPMI-8226 leukemia it was 79.5%; in the assay with OVCAR-8 ovarian, 87%. Besides, the growth in the assay with OVCAR-5 ovarian is 82.2%; in the assay on OVCAR-4 ovarian, 95.1%; with SK-OV-3 ovarian, 97%; in the assay on IGROV1 ovarian it was 55%; with OVCAR-3 ovarian, 67.6%; in the assay with HS 578T breast, 75.5%. For the same compound, the growth with NCI/ADR-RES ovarian is 85.4%.

Turning to `O=C(CSc1nc2ccccc2[nH]1)Nc1cccc(Cl)c1`, the growth was 104% with SK-MEL-2 melanoma; 94.7% with EKVX NSCLC; 93% in the assay with SN12C renal; 77.6% in the assay with UO-31 renal; 109% in the assay with TK-10 renal; 99.2% in the assay on ACHN renal. Further, the growth in the assay with CAKI-1 renal was 80.7%; in the assay on A498 renal, 73.3%; in the assay on CCRF-CEM leukemia it was 104%; with MOLT-4 leukemia, 117%; in the assay on RPMI-8226 leukemia, 102%; in the assay with OVCAR-8 ovarian, 106%. Besides, the growth in the assay on OVCAR-5 ovarian is 98.7%; in the assay with OVCAR-4 ovarian, 95.7%; with SK-OV-3 ovarian, 97.9%; in the assay on IGROV1 ovarian it was 96.2%; in the assay with OVCAR-3 ovarian it was 102%; in the assay with HS 578T breast, 91.9%. Besides, in the assay with NCI/ADR-RES ovarian, the growth was 103%.

As to `C[C@]12CC[C@@H]3c4cc(OC(F)F)c(OS(N)(=O)=O)cc4CC[C@H]3[C@@H]1CC[C@@H]2OS(N)(=O)=O`, the growth was 36.1% with SK-MEL-2 melanoma; 19% in the assay with EKVX NSCLC; 42% in the assay on SN12C renal; 42.9% in the assay with UO-31 renal; 100% with TK-10 renal; 40.6% in the assay on ACHN renal. For the same compound, the growth with CAKI-1 renal is 39.1%; with A498 renal, 94.8%; with CCRF-CEM leukemia, 22.9%; in the assay with MOLT-4 leukemia, 20.6%; in the assay on RPMI-8226 leukemia, 39.3%; in the assay on OVCAR-8 ovarian it was 46.2%. For the same compound, the growth with OVCAR-5 ovarian was 94.9%; in the assay on OVCAR-4 ovarian it was 76.1%; in the assay on SK-OV-3 ovarian, 44.7%; with IGROV1 ovarian it was 47.6%; with OVCAR-3 ovarian, 16.2%; in the assay on HS 578T breast, 5.84% (active). In addition, in the assay with NCI/ADR-RES ovarian, the growth is 11.3%.

With `Cc1nc(S(=O)(=O)c2ccccc2)c(S(=O)(=O)Cc2ccc([N+](=O)[O-])cc2)o1`, the growth with SK-MEL-2 melanoma is 89.2%; with EKVX NSCLC, 104%; in the assay with SN12C renal, 89.9%; in the assay on UO-31 renal, 72.5%; in the assay on TK-10 renal it was 105%; with ACHN renal, 87.6%. The growth in the assay on CAKI-1 renal was 95.6%; in the assay on A498 renal, 81.8%; with CCRF-CEM leukemia, 82.8%; in the assay on MOLT-4 leukemia, 90.7%; in the assay on RPMI-8226 leukemia it was 82.6%; in the assay with OVCAR-8 ovarian it was 100%. For the same compound, the growth with OVCAR-5 ovarian is 86.5%; in the assay with OVCAR-4 ovarian it was 93.1%; in the assay with SK-OV-3 ovarian it was 99.1%; in the assay with IGROV1 ovarian, 95.8%; with OVCAR-3 ovarian, 83.9%; with HS 578T breast, 87.6%. The growth in the assay with NCI/ADR-RES ovarian is 104%.
